In PMC4336329 (PLoS ONE, 2015):
In all, about 310,000 compounds went through this assay and about 14,000 (4.5%) showed an effect of 50% or more. Effects have a minus sign here. The full list was thinned out, with strong results kept by preference.

biological target: human ether-à-go-go-related gene (hERG) potassium channel (human, UniProt Q12809); experiment: primary screen, population patch clamp on CHO cells stably expressing hERG; higher = less effect of the substance
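Also: peak tail current of the secondary pulse compared with the same well before compound.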

human ether-à-go-go-related gene (hERG) potassium channel, sequence (Q12809 whole entry, looked up): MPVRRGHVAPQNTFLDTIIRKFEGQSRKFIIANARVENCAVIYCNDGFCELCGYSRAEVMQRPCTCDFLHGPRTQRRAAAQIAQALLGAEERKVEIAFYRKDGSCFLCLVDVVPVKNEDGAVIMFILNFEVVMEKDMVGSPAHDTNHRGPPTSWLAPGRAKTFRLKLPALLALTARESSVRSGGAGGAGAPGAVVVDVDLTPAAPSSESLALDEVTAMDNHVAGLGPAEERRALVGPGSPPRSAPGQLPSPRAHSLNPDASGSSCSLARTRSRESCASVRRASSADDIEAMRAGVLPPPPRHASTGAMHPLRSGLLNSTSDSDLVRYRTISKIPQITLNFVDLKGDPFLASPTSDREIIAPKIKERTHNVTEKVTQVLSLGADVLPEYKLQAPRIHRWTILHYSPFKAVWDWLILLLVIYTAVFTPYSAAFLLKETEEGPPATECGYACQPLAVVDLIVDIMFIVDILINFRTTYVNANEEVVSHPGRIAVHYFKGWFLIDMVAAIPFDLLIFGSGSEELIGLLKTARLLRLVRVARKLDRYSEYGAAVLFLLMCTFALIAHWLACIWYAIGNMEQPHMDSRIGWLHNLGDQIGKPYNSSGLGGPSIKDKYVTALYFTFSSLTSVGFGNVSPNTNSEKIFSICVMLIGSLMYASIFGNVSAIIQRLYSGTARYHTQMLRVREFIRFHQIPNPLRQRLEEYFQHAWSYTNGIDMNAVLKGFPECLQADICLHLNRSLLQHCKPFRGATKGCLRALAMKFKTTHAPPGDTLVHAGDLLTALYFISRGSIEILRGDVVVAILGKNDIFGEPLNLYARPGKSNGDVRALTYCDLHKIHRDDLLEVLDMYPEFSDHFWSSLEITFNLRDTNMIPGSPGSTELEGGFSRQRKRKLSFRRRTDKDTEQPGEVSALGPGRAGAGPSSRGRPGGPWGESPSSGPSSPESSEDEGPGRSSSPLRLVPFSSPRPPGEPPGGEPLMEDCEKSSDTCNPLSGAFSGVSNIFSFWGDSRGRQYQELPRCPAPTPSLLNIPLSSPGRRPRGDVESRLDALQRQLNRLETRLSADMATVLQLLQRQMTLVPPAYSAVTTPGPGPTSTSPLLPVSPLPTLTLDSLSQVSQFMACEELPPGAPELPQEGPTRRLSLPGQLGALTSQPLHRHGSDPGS

In order of falling “hERG current change (%, negative = inhibition) at 10uM” value:
1. CCC1(CC)NC(=O)N(CC(=O)OC(C)C(=O)Nc2ccccc2OC)C1=O (stereo not drawn)  32.3%
2. COCc1ccc(CN2CCC(n3nccc3NC(=O)CCCc3ccccc3)CC2)o1  21.5%
3. CCOc1ccc(NS(=O)(=O)c2ccc(NC(=O)C3CCCO3)cc2)cc1 (stereo not drawn)  20.7%
4. CC(=O)N1CCN(CC(=O)Nc2sccc2C#N)CC1  17.8%
5. O=C(CN1CCOCC1)NCc1ccccc1  17.4%
6. C/C(=N\NC(=S)NCc1ccccc1)c1ccc2ccccc2c1  15.9%
7. COCCNC(=O)/C(C#N)=C/c1ccc(O)c([N+](=O)[O-])c1  14.7%
8. Cc1ccc(N(C(=O)CNC(=O)c2ccco2)C(C(=O)NC2CCCC2)c2ccncc2)c(C)c1 (stereo not drawn)  14.6%
9. O=C(O)C1CCCC2CN3CCc4c([nH]c5ccccc45)C3C(O)C21 (stereo not drawn)  13.7%
10. CC(NS(=O)(=O)c1ccc(F)cc1)C(=O)Nc1ccc2c(c1)OCCO2 (stereo not drawn)  13.2%
11. CN(CCNC(=O)C1CCN(S(=O)(=O)c2cnc[nH]2)CC1)Cc1ccccc1  12.6%
12. CCN1CCN(C(=O)c2ccc(CS(=O)Cc3ccc(C)cc3)o2)CC1 (stereo not drawn)  11%
13. Cc1nnc(SCC(=O)Nc2ccc(N3CCOCC3)cc2)o1  10.3%
14. COC(=O)c1cccc(Nc2cc(C)nc(-c3ccccc3O)n2)c1  10.2%
15. CCCCC(=O)N1C/C=C\C(c2ccc(OC)cc2)N(Cc2ccc(F)cc2)C(=O)[C@H]1Cc1ccccc1 (stereo partly drawn)  7.51%
16. CCOC(=O)c1c(C)nc(-c2ccccc2)nc1N  7.25%
17. COc1ccc(C(=O)NCc2ccc3c(c2)CCO3)cc1  7.15%
18. Cc1ccccc1NC(=O)C1CCCN(S(=O)(=O)c2ccc3c(c2)C(C)(C)C(=O)N3C)C1 (stereo not drawn)  6.82%
19. O=C(CN1CCCCC1)Nc1cc(S(=O)(=O)N2CCOCC2)ccc1N1CCCC1  6.08%
20. COc1ccc(C(=O)C[n+]2cccc3cc(OC)ccc32)cc1.[Br-]  6.04%
21. COc1cccc(CN2CCN(Cc3ccc4c(NC(C)=O)cccc4n3)CC2CCO)c1 (stereo not drawn)  5.13%
22. O=C(CCC1CCCCC1)Nc1ccccc1O  3.23%
23. CCC1(CC)NC(=O)N(CC(=O)OC(C)C(=O)Nc2ccc(NC(C)=O)cc2)C1=O (stereo not drawn)  3.1%
24. O=C(c1cc2ccccc2oc1=O)N(c1ccccc1)C1C=CS(=O)(=O)C1 (stereo not drawn)  2.29%
25. COc1ccc(/C=C/C(=O)OCC(=O)c2ccc3c(c2)NC(=O)CO3)c(OC)c1  1.6%
26. CN(C)CCCNc1ccc(-c2n[nH]c(=O)c3ccccc23)cc1[N+](=O)[O-]  1.1%
27. COCc1ccc(CN2CCC(n3nccc3NC(=O)CCOc3ccccc3)CC2)o1  -0.748%
28. CC(CS(=O)(=O)c1ccc2c(c1)NC(=O)CS2)C(=O)NCc1ccccc1Cl (stereo not drawn)  -0.823%
29. C=C(C)COc1ccc(-c2[nH]ncc2-c2ccc(OC)c(OC)c2)c(O)c1  -0.891%
30. CC12C=CC3(O1)C(C(=O)N1CCCOC13)C2C(=O)O (stereo not drawn)  -2.54%
31. CC1(C)CC(=O)C=C(Nc2ccc3c(c2)CCC3)C1  -2.73%
32. N#Cc1ccsc1NC(=O)CN1CCCCCC1  -3.42%
33. N#Cc1nc(COc2cccc(Cl)c2)oc1N1CCN(c2ccccc2)CC1  -4.18%
34. N#Cc1ccsc1NC(=O)CN1CCN(c2ccccc2O)CC1  -4.95%
35. CCn1c(=O)n(CC)c2cc(NC(=O)CSc3ccc([N+](=O)[O-])cn3)ccc21  -5.04%
36. CCOC(=O)c1ccc(N2C(=O)c3n[nH]c(C)c3C2c2ccco2)cc1 (stereo not drawn)  -5.29%
37. Cc1ccc(N(C(=O)c2cc3ccccc3oc2=O)C2C=CS(=O)(=O)C2)cc1 (stereo not drawn)  -6.15%
38. COc1ccc(N2C(=O)CC(N3CCN(S(=O)(=O)c4cc(C)ccc4C)CC3)C2=O)cc1 (stereo not drawn)  -6.8%
39. Cc1ncoc1C(=O)N1CCCC(CCC(=O)NCc2ccccc2F)C1 (stereo not drawn)  -6.93%
40. COc1ccc(-c2csc3nc(C)nc(N4CCCCC4)c23)cc1OC  -7.85%
41. O=S(=O)(NCc1cccnc1)c1ccc(Cl)c(Cl)c1  -10.9%
42. CC(C)C1Cc2c(sc3c2c(=O)n(Cc2ccccc2)c2nncn32)CO1 (stereo not drawn)  -11%
43. CN(C)c1ccc(CN(C(=O)c2cc3ccccc3oc2=O)C2CCS(=O)(=O)C2)cc1 (stereo not drawn)  -11.8%
44. O=C(c1cc2ccccc2oc1=O)N(Cc1ccccc1)C1CCS(=O)(=O)C1 (stereo not drawn)  -12.2%
45. COc1ccc([C@H]2/C=C\CN(C(=O)CC(C)(C)C)[C@@H](C)C(=O)N2Cc2ccc(F)cc2)cc1  -17.4%
46. COc1ccc(CN(C(=O)c2cc3ccccc3oc2=O)C2CCS(=O)(=O)C2)cc1 (stereo not drawn)  -18.9%
47. C=CCOc1ccccc1CN1CCC(n2nccc2NC(=O)C2CCOC2)CC1 (stereo not drawn)  -21.5%
48. COC(=O)C1=C2c3[nH]c4ccccc4c3CCN2C(=O)CC1  -23.1%
49. COc1ccccc1CN1CCC(n2nccc2NC(=O)CCc2ccccc2)CC1  -23.9%
50. OCCC1CN(Cc2ccc3nsnc3c2)CCN1C1CCCC1 (stereo not drawn)  -25%
51. OCC1(Cc2ccccc2C(F)(F)F)CCN(Cc2ccc3c(c2)CCO3)CC1  -28.7%
52. CC(=O)Nc1ccc2nc(CN3CCN(Cc4ccc(F)cc4)C(CCO)C3)ccc2c1 (stereo not drawn)  -28.8%
53. CC(C(=O)N1CCc2ccccc21)N(C)CC(=O)Nc1ccccc1Cl (stereo not drawn)  -29.2%
54. O=C(Nc1ccccc1)NC1CCN(Cc2nnnn2C2CCCCC2)CC1  -29.2%
55. Cc1ccc(CN2CCN(Cc3ccc4cc(F)ccc4n3)CC2CCO)o1 (stereo not drawn)  -30.6%
56. N#Cc1ccsc1NC(=O)CN1CCN(S(=O)(=O)c2cc(Cl)ccc2Cl)CC1  -32%
57. Cc1ccc(CN(C(=O)c2cc3ccccc3oc2=O)C2CCS(=O)(=O)C2)cc1 (stereo not drawn)  -34%
58. COc1ccc(CN2CCN(Cc3ccon3)CC2CCO)c(C)c1C (stereo not drawn)  -37.3%
59. CCOc1ccccc1CN1CCC(n2nccc2NC(=O)CCc2ccccc2)CC1  -38.6%
60. O=C(c1cnsn1)N1CCC(CO)(Cc2ccc(Cl)cc2)CC1  -43.7%
61. O=C(Nc1ccnn1C1CCN(Cc2c[nH]c3ccccc23)CC1)c1ccccc1  -44.7%
62. Cc1ccccc1CN1CCC(n2nccc2NC(=O)CCOc2ccccc2)CC1  -44.9%
63. CC(C(=O)N1CCc2ccccc21)N(C)CC(=O)Nc1ccc(F)cc1 (stereo not drawn)  -47.9%
64. COc1ccc(CC2(CO)CCN(Cc3nc(C(C)C)cs3)CC2)cc1  -48.4%
65. Cc1cc(C)c(NC(=O)CN(C)C(C)C(=O)N2CCc3ccccc32)c(C)c1 (stereo not drawn)  -50.3%
66. CCC1(CC)NC(=O)N(CC(=O)OC(C)C(=O)Nc2ccc(Cl)cn2)C1=O (stereo not drawn)  -51.7%
67. Cc1cc(C)cc(N(C(=O)c2cc3ccccc3oc2=O)C2C=CS(=O)(=O)C2)c1 (stereo not drawn)  -55.4%
68. CCc1ccc(CN(C(=O)c2cc3ccccc3oc2=O)C2CCS(=O)(=O)C2)cc1 (stereo not drawn)  -56.5%
69. N#Cc1ccsc1NC(=O)CN1CCN(S(=O)(=O)c2ccccc2C(F)(F)F)CC1  -56.9%
70. Cc1ccc(C)c(S(=O)(=O)N2CCN(CC(=O)Nc3sccc3C#N)CC2)c1  -57.7%
71. COc1ccc(CC2(CO)CCN(Cc3ccc4nsnc4c3)CC2)cc1  -58.9%
72. COc1cccc(CN2CCC(n3nccc3NC(=O)CCOc3ccccc3)CC2)c1O  -61.5%
73. OCC1(Cc2ccc(Cl)cc2)CCN(Cc2ccc3nsnc3c2)CC1  -61.5%
74. CC(C)c1ccc(CN(C(=O)c2cc3ccccc3oc2=O)C2CCS(=O)(=O)C2)cc1 (stereo not drawn)  -62%
75. COc1ccc(CN2CCN(Cc3ccc4cc(F)ccc4n3)CC2CCO)c(C)c1C (stereo not drawn)  -63.7%
76. C=CCOc1ccccc1CN1CCC(n2nccc2NC(=O)c2ccccc2)CC1  -64.4%
77. COc1cc(CN2CCN(Cc3ccc4cc(F)ccc4n3)CC2CCO)cc(OC)c1 (stereo not drawn)  -64.4%
78. COc1ccc(CC2(CO)CCN(Cc3ccc4c(c3)CCO4)CC2)cc1  -65.7%
79. CCCCC(=O)N1C/C=C\[C@H](c2ccc(OC)cc2)N(Cc2ccc(F)cc2)C(=O)[C@@H]1C  -68.6%
80. CCOc1ccc(CN2CCN(Cc3ccc4cc(F)ccc4n3)CC2CCO)cc1 (stereo not drawn)  -75.7%
81. COc1cccc(CN2CCC(n3nccc3NC(=O)CCCc3ccccc3)CC2)c1O  -75.9%
82. OCC1(CCc2ccccc2)CCN(Cc2ccc3nsnc3c2)CC1  -77.7%
83. CCOc1ccccc1CN1CCC(n2nccc2NC(=O)CCCc2ccccc2)CC1  -83.7%
84. COc1ccccc1CN1CCC(n2nccc2NC(=O)CCCc2ccccc2)CC1  -85.2%
